# The list is not random: actives were taken first. Their share in the collection is about 5%.
# USP10 block – blocks human USP10 ubiquitin-rhodamine cleavage | Q14694 | purified USP10, Ub-rhodamine fluorescence, 60 min | inhibition, % at 20 µM | 1.1% of 47,000 active | AID 1645856
# Target sequence (Q14694 whole entry, looked up): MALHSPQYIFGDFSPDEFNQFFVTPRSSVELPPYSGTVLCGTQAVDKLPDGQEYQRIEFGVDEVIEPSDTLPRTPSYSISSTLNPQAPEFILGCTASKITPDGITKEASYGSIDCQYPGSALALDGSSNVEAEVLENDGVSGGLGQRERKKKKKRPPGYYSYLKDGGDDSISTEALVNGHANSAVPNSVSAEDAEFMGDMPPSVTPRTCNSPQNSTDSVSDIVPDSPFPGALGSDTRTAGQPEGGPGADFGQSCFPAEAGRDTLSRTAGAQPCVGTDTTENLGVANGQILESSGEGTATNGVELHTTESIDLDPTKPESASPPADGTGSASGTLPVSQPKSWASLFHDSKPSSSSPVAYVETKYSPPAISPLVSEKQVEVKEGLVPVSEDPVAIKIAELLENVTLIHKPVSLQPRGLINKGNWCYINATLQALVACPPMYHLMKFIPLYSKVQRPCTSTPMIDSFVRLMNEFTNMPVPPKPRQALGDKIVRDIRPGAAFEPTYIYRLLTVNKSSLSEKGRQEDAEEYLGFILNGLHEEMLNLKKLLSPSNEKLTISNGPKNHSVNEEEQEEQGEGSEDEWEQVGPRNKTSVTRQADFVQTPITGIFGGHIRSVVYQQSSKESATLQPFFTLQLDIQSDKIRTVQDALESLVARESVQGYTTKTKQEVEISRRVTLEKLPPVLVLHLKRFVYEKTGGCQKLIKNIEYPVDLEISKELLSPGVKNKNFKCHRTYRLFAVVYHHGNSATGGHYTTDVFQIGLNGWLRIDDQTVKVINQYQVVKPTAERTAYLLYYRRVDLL
# UCHL1 inh – blocks human UCHL1 ubiquitin-rhodamine cleavage; P09936; 0.2% of 47,000 active; purified UCHL1, Ub-rhodamine cleavage fluorescence; inhibition, % at 20 µM; AID 1645859
# USP7 inh – blocks human USP7 ubiquitin-rhodamine cleavage; inhibition, % at 20 µM; Q93009; purified USP7, Ub-rhodamine cleavage fluorescence; 0.3% of 47,000 active
# USP8 inh – human USP8 deubiquitinase inhibition | P40818 | purified USP8, Ub-rhodamine cleavage fluorescence, 30 min | inhibition, % at 20 µM | 4.2% of 47,000 active
# The depositor's hits bear a star. Cut-off read from the data, not from the text of the source: active = inhibition above about 30%; inactive = the rest.
SMILES,USP10 block,UCHL1 inh,USP7 inh,USP8 inh
O=C(Cn1c(CNC(=O)c2ccccc2)nc2ccccc21)Nc1ccc(F)cc1,43.8*,0.7,18.2,71.8*
CC(=O)C1=C(O)[C@@]2(O)C(=O)c3c(c(C)c4ccc(C)c(O)c4c3O)C[C@H]2[C@@H](N)C1=O,-3.3,53.4*,50.4*,-103.5
CCn1cc(Cn2cc(N)cn2)cn1,0.9,-0.2,-2.0,73.1*
Cc1ccc(C(=O)c2cn(CC(=O)Nc3ccccc3)c3ccccc3c2=O)cc1,46.1*,8.6,16.5,97.3*
O=C(COc1ncnc2ccccc12)N1CCC2(CC=CCOC2)CC1,0.2,-1.1,0.0,-1.9
CCCCCC1OC(=O)c2c(C)cccc2Oc2ccc(O)c(C=O)c2/C=C/C1O (stereo unspecified),30.6*,40.6*,-98.4,14.4
Cc1nn(-c2ccc(F)cc2)c(Cl)c1C(=O)NC1CCCc2ccccc21 (stereo unspecified),-0.7,1.6,9.8,-7.2
Oc1ccc2ccccc2c1CN1CCCC1,0.5,1.6,2.8,37.5*
O=C(Cc1nnc(-c2ccc3ncccc3c2)o1)Nc1ccccc1,-6.1,0.0,-3.8,-3.2
COCCn1cc(CN2CCC(O)(c3ccccc3F)CC2)c2ccccc21,-0.1,-0.2,3.2,32.2*
CSc1ccc(/C=C/c2nc(-c3ccccc3O)n[nH]2)cc1,20.6,9.8,4.2,64.4*
Cc1ccc(C)c(NC(=O)COc2coc(CN3CCc4ccccc4C3)cc2=O)c1,-3.3,-1.5,-4.1,0.9
O=C(CN1C(=O)c2cccc3cccc1c23)NCCSCc1ccc(Cl)c(Cl)c1,39.7*,-3.8,1.2,52.6*
O=C(Cn1c(=O)c2ccccc2c2ccccc21)Nc1ccc2c(c1)OCO2,42.3*,9.4,27.4,87.4*
Cc1ccc(C)c(NC(=O)Cn2cc(C(=O)C3CC3)c3ccccc32)c1,45.6*,3.5,35.4*,92.9*
O=C1CC(C(=O)Nc2ccccc2F)n2ncc(-c3ccccc3)c2N1 (stereo unspecified),5.5,1.4,-2.3,23.3
Cc1nc(-c2cccc(N3CC(C(=O)NC4CCCC4)CC3=O)c2)no1 (stereo unspecified),-1.5,0.6,-0.9,2.9
COc1ccc(NC(=O)COc2ccccc2C#N)cc1S(=O)(=O)Nc1ccccc1Cl,10.2,1.0,4.4,-5.6
Cc1cc(C)n(-c2ccc(N3CCN(C(=O)c4ccc5ccccc5c4)CC3)nn2)n1,0.0,2.5,5.4,8.9
COc1ccc(-c2cc(C(C)=O)c(C)n2CCC(=O)NCCc2ccc(Cl)cc2)cc1,1.6,4.5,4.0,5.0
CN(C(=O)c1cccnc1-c1nc2ccccc2s1)c1ccccc1,1.5,2.4,0.0,-21.1
CNC(=O)c1c2n(c3ncccc13)CCN(S(=O)(=O)c1ccc(-c3ccccc3)cc1)C2,34.4*,0.0,7.3,13.8
C[C@H](Cc1cc2c(cc1O)OCO2)[C@@H](C)Cc1cc2c(cc1O)OCO2,84.0*,24.7,19.5,64.4*
CC(C)(C)n1ncc2c(=O)n(CC(=O)N3CCCc4ccccc43)cnc21,-5.9,-1.7,44.9*,3.3
CC(NC(=O)CSc1nnc2n(-c3ccccc3)c(=O)c3ccccc3n12)c1ccccc1 (stereo unspecified),3.5,5.0,4.9,35.8*
SMILES,USP10 block,UCHL1 inh,USP7 inh,USP8 inh
COc1ccc(CNC(=O)C2CCN(CC3CC=CCC3)CC2)cc1 (stereo unspecified),-1.1,-1.6,-0.9,-4.2
CCN1C(=O)Cc2cc(NS(=O)(=O)c3cc(C)ccc3C)ccc21,0.0,3.2,10.4,40.2*
O=C(Cc1nnc(-c2ccccn2)o1)NCc1cccc(Cl)c1,-2.4,1.9,0.9,4.8
Cc1ccc(Cl)cc1-n1ncc2c1ncn1nc(C3CCCCC3)nc21,-0.8,4.8,-14.1,70.0*
Cc1nc(-c2ccc(NC(=O)N3CCC(Cc4ccccc4)CC3)cc2)no1,5.9,6.7,7.4,12.9
COC(=O)c1ccc(Nc2cc(C)nc3cc(C(F)(F)F)ccc23)cc1,27.5,2.6,4.8,35.0*
CC(C)Oc1ccccc1-c1cc(C(=O)NC2CCCc3ccccc32)c2ccccc2n1 (stereo unspecified),2.6,7.4,14.0,0.0
Cn1c(SCC(=O)NCc2ccccc2)nnc1-c1cc2ccccc2o1,5.2,4.3,-1.8,30.4*
Cc1ccc(NC(=O)CSC2=NC3(CCCCC3)Nc3ccccc32)cc1,3.3,0.9,-2.5,37.7*
Cn1nccc1-c1cccc(-c2noc(-c3cccc(NC(=O)c4ccco4)c3)n2)c1,-6.1,-0.3,-9.9,-22.0
COc1ccc(-n2cc(C(=O)NCc3ccc4c(c3)OCO4)c3ccccc3c2=O)cc1,22.0,0.2,0.2,7.5
O=C(c1cnn(-c2ccccc2)n1)N1CCN(C(=O)c2cnn3ccccc23)CC1,0.1,3.2,5.2,-3.0
c1ccc(-c2noc(NC3CCCC3)n2)cc1,7.6,-0.8,-10.6,-1.5
Cc1ccc(S(=O)(=O)Nc2ccc(NC(=O)CC3OC(=O)c4ccccc43)cc2)cc1[N+](=O)[O-] (stereo unspecified),4.1,2.8,3.2,-78.6
Oc1sc(C=Nc2cc(Cl)ccc2Cl)c2ccccc12,-9.6,-9.4,-4.5,46.8*
O=C1COc2nc3ccccc3cc2CN1CC1CC1,-1.2,0.0,-28.0,2.1
Cc1c(C(=O)N(C)c2nc3c(s2)CCc2occc2-3)oc2ccccc12,8.8,5.6,4.3,48.1*
CCCCCCCc1cc(O)cc(OC(=O)c2c(CCCCCCC)cc(O)cc2O[C@H]2O[C@H](C(O)CO)[C@@H](O)[C@@H]2O)c1 (stereo partly specified),12.1,14.8,-3.8,-0.2
CSc1nnc(NC(=O)c2cc(-c3cc(Cl)ccc3O)n[nH]2)s1,18.2,3.3,11.9,23.8
COc1ccc(-c2nccn3cc(C(=O)NCc4nc5ccccc5n4C)nc23)cc1,-9.2,-17.5,-18.7,35.7*
O=C(Nc1ccc2c(c1)OCO2)C1[C@@H]2C(=O)N(c3ccccc3)C(=O)[C@@H]2[C@H]2c3ccccc3C=CN12 (stereo partly specified),-4.9,-154.1,-139.1,49.2*
Cc1ccc(C(=O)NC(C)c2nc3ccccc3n2CC(=O)N2CCc3ccccc32)cc1 (stereo unspecified),6.6,6.5,-13.0,63.0*
O=C1c2ccccc2C(=O)c2c(O)c(O)cc(O)c21,-2.9,45.4*,1.8,-13.0
Cc1nnc2ccc(-c3cccc(NC(=O)c4ccccc4F)c3)nn12,2.4,-0.4,-1.6,2.0
COc1ccc(C(=O)N2CCC(Oc3ncccc3C(N)=O)C2)cc1 (stereo unspecified),-1.6,-1.1,-0.7,-2.6
O=C(CCc1nc2sc3c(c2c(=O)[nH]1)CCCCC3)Nc1ccccc1,-6.0,-0.8,-1.0,3.8
O=C(O)c1ccc(Cl)c(NC(=O)C2COc3ccccc3O2)c1 (stereo unspecified),-1.8,-4.5,58.3*,-1.6
CCn1cnc2cc(NCc3cccc(OC)c3O)ccc21,-0.1,-1.1,-0.7,40.1*
Cc1ccc(CNC(=O)Cn2c(=O)c3sccc3n(CC(=O)Nc3ccc(Br)cc3)c2=O)cc1,2.8,1.4,7.6,23.1
O=C(Nc1ccc(Cl)cc1)c1cc(CN2CCCC2)on1,-2.6,3.7,-22.4,0.6

# Bioassay records from PubChem.
